# Test results published in PubChem BioAssay AID602124 (The Scripps Research Institute Molecular Screening Center, 2011).
# About 630 (48%) of roughly 1,300 compounds were called active. No stated cut-off is given here; in the data, active means inhibition above about 6.5%; inactive means the rest. So high a share suggests a set chosen from earlier hits. The full list was thinned out, with actives kept by preference.
# Molecular target: Tyrosine-protein kinase ABL1 (Homo sapiens) + Ras and Rab interactor 1 (Homo sapiens) (UniProt P00519+Q13671)
# Sequence (P00519 whole entry, looked up): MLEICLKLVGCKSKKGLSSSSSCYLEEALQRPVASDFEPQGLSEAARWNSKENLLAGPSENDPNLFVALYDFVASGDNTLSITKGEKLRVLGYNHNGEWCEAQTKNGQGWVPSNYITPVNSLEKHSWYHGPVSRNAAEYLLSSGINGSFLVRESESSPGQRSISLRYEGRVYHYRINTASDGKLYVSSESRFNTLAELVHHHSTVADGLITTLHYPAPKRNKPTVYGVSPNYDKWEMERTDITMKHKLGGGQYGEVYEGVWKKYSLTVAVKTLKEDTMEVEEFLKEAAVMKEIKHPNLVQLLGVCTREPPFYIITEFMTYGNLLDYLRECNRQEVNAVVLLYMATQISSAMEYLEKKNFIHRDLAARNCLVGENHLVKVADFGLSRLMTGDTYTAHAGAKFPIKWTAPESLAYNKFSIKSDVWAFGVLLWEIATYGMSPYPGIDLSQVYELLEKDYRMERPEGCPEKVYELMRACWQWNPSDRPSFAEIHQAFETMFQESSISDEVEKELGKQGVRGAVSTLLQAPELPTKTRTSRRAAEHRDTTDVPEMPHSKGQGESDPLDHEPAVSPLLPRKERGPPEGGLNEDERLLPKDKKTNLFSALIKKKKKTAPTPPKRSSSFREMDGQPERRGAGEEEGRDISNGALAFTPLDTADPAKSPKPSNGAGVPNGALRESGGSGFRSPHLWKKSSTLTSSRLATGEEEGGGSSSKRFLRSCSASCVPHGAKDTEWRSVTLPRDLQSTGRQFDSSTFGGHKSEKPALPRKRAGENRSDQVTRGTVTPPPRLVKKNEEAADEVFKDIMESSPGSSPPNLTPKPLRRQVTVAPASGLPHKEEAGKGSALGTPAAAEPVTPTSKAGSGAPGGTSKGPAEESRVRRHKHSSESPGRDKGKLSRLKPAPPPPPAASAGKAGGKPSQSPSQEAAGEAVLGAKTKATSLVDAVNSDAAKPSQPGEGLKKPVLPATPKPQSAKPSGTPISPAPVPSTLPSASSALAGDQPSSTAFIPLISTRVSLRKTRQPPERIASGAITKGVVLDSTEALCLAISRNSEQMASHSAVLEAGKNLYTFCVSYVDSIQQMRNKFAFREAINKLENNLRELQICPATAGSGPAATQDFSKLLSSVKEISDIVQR
# Sequence (Q13671 whole entry, looked up): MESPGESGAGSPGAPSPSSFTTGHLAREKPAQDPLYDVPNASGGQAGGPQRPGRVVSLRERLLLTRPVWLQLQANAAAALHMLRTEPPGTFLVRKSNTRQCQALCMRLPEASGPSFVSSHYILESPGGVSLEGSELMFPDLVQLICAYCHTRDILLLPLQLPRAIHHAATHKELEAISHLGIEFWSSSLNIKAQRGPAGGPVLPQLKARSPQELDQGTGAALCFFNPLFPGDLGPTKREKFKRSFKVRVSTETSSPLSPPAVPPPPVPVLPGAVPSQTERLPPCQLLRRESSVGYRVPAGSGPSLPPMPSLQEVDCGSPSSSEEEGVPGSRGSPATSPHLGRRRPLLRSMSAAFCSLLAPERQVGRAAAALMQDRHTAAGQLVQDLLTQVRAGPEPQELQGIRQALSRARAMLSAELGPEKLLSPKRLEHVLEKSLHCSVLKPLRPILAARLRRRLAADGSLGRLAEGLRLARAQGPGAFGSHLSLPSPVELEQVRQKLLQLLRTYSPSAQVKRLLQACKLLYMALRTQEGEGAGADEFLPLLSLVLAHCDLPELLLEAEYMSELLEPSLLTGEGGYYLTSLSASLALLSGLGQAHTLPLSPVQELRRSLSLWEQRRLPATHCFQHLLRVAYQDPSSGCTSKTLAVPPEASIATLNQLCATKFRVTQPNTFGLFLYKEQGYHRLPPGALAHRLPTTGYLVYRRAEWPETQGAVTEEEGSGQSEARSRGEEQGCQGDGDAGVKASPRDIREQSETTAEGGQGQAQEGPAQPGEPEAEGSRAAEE
# Assay: Rin1-Abl binding inhibitor retest, confirmation, biochemical, TR-FRET (AID 602124)
# Conditions: purified proteins, at 7.35 µM, stronger effect = higher value
row,Compound,inhibition
1,CSCCC(c1nnnn1C(C)(C)C)N1CCC(n2c(=O)[nH]c3ccccc32)CC1 (stereo unspecified),16.5% (active)
